High-throughput results deposited in PubChem BioAssay by National Center for Advancing Translational Sciences (NCATS).
Sampled rows, rich in hits. Any-hit rate of the full collection: about 7.3%.
HCV inh = qHTS Assay for Inhibitors of Hepatitis C Virus (HCV). Potency, µM (highest dose often 41.8 µM), for the others: top-dose activity change, negative = inhibition, most hits filed as inhibitors. actives 3.4% (n = 340,000). Huh7.5.1 HCVcc-Cre infection, luciferase reporter, 44 h; active = well fitted inhibition curve with a large enough effect; inconclusive = small, poorly fitted or top-dose-only effect, or another doubt; inactive = no such curve, though single readings can be large or run the other way; note: potency is the fitted concentration of half-maximal effect
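Antiviral activity was scored by luciferase reporter output from cells infected with HCVcc-Cre (~0.5 moi) in presence of compound, 44 h infection period, cells seeded 1,000/well 4 h prior.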
VACV mCherry inh = qHTS for Stage-Specific Inhibitors of Vaccinia Orthopoxvirus: mCherry Reporter Primary qHTS | Vaccinia virus mCherry reporter infection, fluorescence | actives 0.63% (n = 310,000) | Potency, µM (top dose mostly 36.5 µM), without a hit: top-dose activity change, negative = inhibition, most hits filed as inhibitors; calls by dose curve; tested in A549 cells; note: potency is the fitted concentration of half-maximal effect; nearly all actives have a fitted effect of over 35% in size
FMDV antiviral = High Throughput Screening for Foot and Mouth Disease Virus Antivirals. actives 1.2% (n = 410,000). FMDV antiviral cell-based qHTS. AID 1159524, 2015. Potency, µM (top dose mostly 57.9 µM), for inactives: at the top dose activity change, negative = inhibition, hits mostly inhibitors; calls by dose curve; tested in HEK293T cells; note: read-out not given here; potency is the fitted concentration of half-maximal effect; nearly all actives have a fitted effect of over 45% in size
VACV Venus inh = qHTS for Stage-Specific Inhibitors of Vaccinia Orthopoxvirus: Venus Reporter Primary qHTS; Vaccinia virus Venus reporter expression, fluorescence; Potency, µM (titrated, usually from 36.5 µM), without a hit: at the top dose activity change, negative = inhibition, actives largely listed as inhibitors; actives 0.46% (n = 330,000); AID 720580, 2013; calls by dose curve; tested in A549 cells; note: potency is the fitted concentration of half-maximal effect; nearly all actives have a fitted effect of over 30% in size
HCMV antiviral = qHTS Assay for inhibitors of the human cytomegalovirus (HCMV); HFF cells, HCMV-luciferase reporter, 72 h; hits give low values; activity change, negative = inhibition, % at 57.5 µM; actives 4.5% (n = 410,000); AID 1259415, 2018; in the data active = activity change below about -60%; inconclusive = no clear call, values can overlap the other calls; inactive = above about -39%
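Luciferase read-out from HCMV-luciferase-infected HFFs (MOI 1 PFU/cell) 72 h post infection at 37C; compounds added after 16 h cell attachment; activity normalized between buffer-only basal and Salinomycin (10uM) inhibitor controls.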
An asterisk follows results filed as active; [ ] = remark or other dose. % is set by controls: 0 for no effect and ±100 for the full control effect.

How did O=C(N/N=C/c1sc(N2CCOCC2)nc1-c1ccccc1)c1cccc(S(=O)(=O)N2CCOCC2)c1 do in these assays?
HCV inh: inconclusive; FMDV antiviral: -20%; HCMV antiviral: -100*

Results for COc1ccccc1NC(=O)CSc1nc(O)c(C/C=C/c2ccccc2)c(=O)[nH]1 ?
VACV mCherry inh: -1%; FMDV antiviral: 0%; VACV Venus inh: 1%; HCMV antiviral: 11

Results for Cc1ccc2oc(C(=O)N(Cc3cccc(F)c3)C3CCS(=O)(=O)C3)c(C)c2c1 (stereo unspecified) ?
VACV mCherry inh: -4%; FMDV antiviral: -20%; VACV Venus inh: -17%; HCMV antiviral: 12

What do the screens show for `Cc1ccc(N2C(=O)CSC23C(=O)N(CC(=O)NCc2ccccc2)c2ccccc23)cc1C` (stereo unspecified)?
VACV mCherry inh: -18%; FMDV antiviral: -13%; VACV Venus inh: -14%; HCMV antiviral: -2

What do the screens show for `c1nc(N2CCN(Cc3ccc4c(c3)OCO4)CC2)c2[nH]cnc2n1`?
HCV inh: 2%; VACV mCherry inh: 5%; FMDV antiviral: 0%; VACV Venus inh: -10%; HCMV antiviral: -22

What do the screens show for `Cc1cccc(Nc2nnc(-c3ccc(N4CCOCC4)c([N+](=O)[O-])c3)c3ccccc23)c1`?
HCV inh: 14µM*; VACV mCherry inh: -13%; FMDV antiviral: -13%; VACV Venus inh: -27%; HCMV antiviral: -68*

Results for COC(=O)c1ccccc1NC(=O)C1CCCN(C(=O)c2cnn(-c3ccc(F)cc3)c2-n2cccc2)C1 (stereo unspecified) ?
VACV mCherry inh: inconclusive; FMDV antiviral: inconclusive; VACV Venus inh: -28%; HCMV antiviral: 7

How did Cc1ccc(Cl)cc1NC(=O)Cn1c(=O)n(CCCS(=O)(=O)C2CCCCC2)c(=O)c2ccccc21 do in these assays?
VACV mCherry inh: -5%; FMDV antiviral: -14%; VACV Venus inh: 5%; HCMV antiviral: -27

How did CC(=O)OC1CC[C@]2(C)C(CC(OC(C)=O)[C@@]3(C)C4=CC(=O)OC(c5ccoc5)[C@]4(C)CCC23)C1(C)C (stereo partly specified) do in these assays?
VACV mCherry inh: -7%; FMDV antiviral: inconclusive; VACV Venus inh: -8%

How did COc1cccc(Cn2c(SCC(=O)N3CCN(c4ccc(F)cc4)CC3)nc3ccccc32)c1 do in these assays?
VACV mCherry inh: -29%; FMDV antiviral: -27%; VACV Venus inh: inconclusive; HCMV antiviral: -15

What do the screens show for `COc1ccc(S(=O)(=O)N2CCC(N3CCN(Cc4ccccc4)C(=O)C3=O)CC2)cc1`?
VACV mCherry inh: -13%; FMDV antiviral: 55%; VACV Venus inh: -8%; HCMV antiviral: -6

How did Cn1nc(C(=O)NCCN2Cc3ccccc3OC(c3ccsc3)C2)c2ccccc2c1=O (stereo unspecified) do in these assays?
VACV mCherry inh: -8%; FMDV antiviral: -5%; VACV Venus inh: -3%

How did CCCOc1cc(C)nc(-c2ccccc2O)n1 do in these assays?
HCV inh: 15%; FMDV antiviral: 5%; VACV Venus inh: -5%; HCMV antiviral: -65*

Results for Cc1cc(C)cc(Nc2cc(C(=O)NCCCN(Cc3ccccc3)C(C)C)c3ccccc3n2)c1 ?
VACV mCherry inh: -30%; FMDV antiviral: inconclusive; VACV Venus inh: -23%; HCMV antiviral: -27

What do the screens show for `COC(=O)C1=C(c2ccc(F)cc2OCc2ccccc2)C[C@@H]2CC[C@H]1N2C(=O)NCc1ccc(C)cc1`?
HCV inh: inconclusive; VACV mCherry inh: -3%; FMDV antiviral: -3%; VACV Venus inh: inconclusive; HCMV antiviral: -67*

How did COc1cc2c(cc1NC(=S)Nc1cccc(C)c1)oc1ccccc12 do in these assays?
HCV inh: 8.9µM*; FMDV antiviral: 64%; HCMV antiviral: 32

What do the screens show for `CC1CCc2c(sc(NC(=O)c3cc(-c4cccc(Cl)c4)on3)c2C(N)=O)C1` (stereo unspecified)?
VACV mCherry inh: -6%; FMDV antiviral: -18%; VACV Venus inh: -10%; HCMV antiviral: 11

How did CCN1CCCC1CNC(=O)c1cnn(-c2nccc(-c3ccccc3F)n2)c1C (stereo unspecified) do in these assays?
VACV mCherry inh: -3%; FMDV antiviral: -6%; VACV Venus inh: 5%

What do the screens show for `CSc1nc(N(C)NC(=O)c2ccc(Cl)cc2)c2ccccc2n1`?
HCV inh: inconclusive; VACV mCherry inh: -19%; FMDV antiviral: 0%; VACV Venus inh: inconclusive; HCMV antiviral: -65*

Results for Cc1ccc(Nc2nnc(-c3ccc(C)c(S(=O)(=O)N4CCOCC4)c3)c3ccccc23)c(C)c1 ?
VACV mCherry inh: -15%; FMDV antiviral: -19%; VACV Venus inh: -32%; HCMV antiviral: -66*
